Laboratory results as given in PubChem BioAssay (EPA / NIEHS).
Results filed as inconclusive are left out. Active and inactive are the calls of the source. Rule for the calls: active = hit-call score of the fitted dose curve at least 0.9, where 1 is the maximum; inconclusive = response in the unintended direction; inactive = score below 0.9.

What follows are compounds tested against human RAR-related Orphan Receptor gamma (RORg), RORC (gene 6097) (UniProt P51449) (assay: ATG_RORg_TRANS: Attagene TRANS-FACTORIAL HepG2 Assay for human RAR-related Orphan Receptor gamma (RORg) (AID 2283011)).
Summary of the method: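 Transient MRTU transfection of HepG2 (TRANS format, exogenous NR-Gal4 chimera). 24 h dosing. Total RNA → oligo(dT) RT → PCR → 6-FAM labelling → HpaI cut → CE. Gain vs DMSO.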

Sequence of human RAR-related Orphan Receptor gamma (RORg), RORC (gene 6097) (P51449 whole entry, looked up, the tested form may be a part): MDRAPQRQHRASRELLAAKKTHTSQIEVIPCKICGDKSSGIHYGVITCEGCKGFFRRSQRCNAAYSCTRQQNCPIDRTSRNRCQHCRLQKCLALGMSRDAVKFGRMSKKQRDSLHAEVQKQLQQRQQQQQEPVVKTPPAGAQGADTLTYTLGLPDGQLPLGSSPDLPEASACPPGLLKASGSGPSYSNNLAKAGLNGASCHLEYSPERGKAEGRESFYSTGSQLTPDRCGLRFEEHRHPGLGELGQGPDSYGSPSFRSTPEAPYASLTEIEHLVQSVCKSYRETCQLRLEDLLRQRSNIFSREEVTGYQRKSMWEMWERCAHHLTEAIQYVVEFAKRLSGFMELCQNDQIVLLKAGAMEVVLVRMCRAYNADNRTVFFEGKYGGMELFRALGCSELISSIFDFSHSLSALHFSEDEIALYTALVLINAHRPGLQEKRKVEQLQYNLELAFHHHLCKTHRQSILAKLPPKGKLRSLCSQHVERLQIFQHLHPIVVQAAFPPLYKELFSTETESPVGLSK

| SMILES | outcome |
| --- | --- |
| CCCCS(=O)(=O)Cl | inactive |
| Nc1ccc(Br)cc1 | inactive |
| O=[N+]([O-])c1ccc(Cl)c([N+](=O)[O-])c1 | inactive |
| Brc1ccc(Oc2c(Br)cc(Br)cc2Br)c(Br)c1 | inactive |
| C#C[C@]1(O)CC[C@H]2[C@@H]3CCC4=CC(=O)CC[C@]4(C)[C@H]3CC[C@@]21C | inactive |
| C=CC(=O)NC(C)(C)CC(C)=O | inactive |
| CC(C)(c1ccccc1)c1cc(-n2nc3ccccc3n2)c(O)c(C(C)(C)c2ccccc2)c1 | inactive |
| ClCCCCl | inactive |
| CN(C)[C@@H]1C(=O)C(C(N)=O)=C(O)[C@@]2(O)C(=O)C3=C(O)c4c(O)ccc(Cl)c4[C@@](C)(O)[C@H]3C[C@@H]12 | inactive |
| ClCCN1CCOCC1 | inactive |
| NNCCO | inactive |
| CS(=O)(=O)c1ccc(C(=O)C2C(=O)CCCC2=O)c(Cl)c1COCC(F)(F)F | inactive |
| CCOc1cc(C=O)ccc1O | inactive |
| CC1(C)COP(Oc2ccccc2)OC1 | inactive |

What follows are compounds tested against Retinoic acid receptor RXR-alpha (Homo sapiens) (UniProt P19793) (assay: ATG_RXRa_TRANS: Attagene TRANS-FACTORIAL HepG2 Assay for human Retinoid X Receptor alpha (RXRa) (AID 2283012)).
Summary of the method: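 HepG2 cells transiently transfected with GAL4-UAS reporter units and chimeric RXRa-Gal4 protein, treated 24 h. Reporter mRNA measured by RT-PCR, fluorescent labelling, HpaI digestion and capillary electrophoresis. Induction fitted against DMSO.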

Sequence of Retinoic acid receptor RXR-alpha (Homo sapiens) (P19793 whole entry, looked up, the tested form may be a part): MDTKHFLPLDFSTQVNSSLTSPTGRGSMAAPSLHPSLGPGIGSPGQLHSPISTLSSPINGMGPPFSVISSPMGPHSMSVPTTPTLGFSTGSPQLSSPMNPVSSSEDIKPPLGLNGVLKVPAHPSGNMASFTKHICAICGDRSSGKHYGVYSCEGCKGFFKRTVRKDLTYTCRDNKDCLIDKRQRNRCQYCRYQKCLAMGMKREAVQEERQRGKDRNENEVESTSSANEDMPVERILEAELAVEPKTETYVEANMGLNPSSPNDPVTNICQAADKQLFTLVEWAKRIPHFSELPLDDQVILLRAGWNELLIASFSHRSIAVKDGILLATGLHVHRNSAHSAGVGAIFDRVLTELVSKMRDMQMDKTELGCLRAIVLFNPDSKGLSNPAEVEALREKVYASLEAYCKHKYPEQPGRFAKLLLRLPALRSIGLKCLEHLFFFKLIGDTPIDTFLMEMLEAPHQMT

| SMILES | outcome | AC50 |
| --- | --- | --- |
| CC(C)[C@H](C(=O)OC(C#N)c1cccc(Oc2ccccc2)c1)c1ccc(OC(F)F)cc1 (stereo not given in full) | inactive |  |
| O=C(O)COc1ccc(Cl)cc1 | inactive |  |
| Nc1ccc(Br)cc1 | inactive |  |
| CC(C)(C)c1ccc(CCOc2ncnc3ccccc23)cc1 | inactive |  |
| Cc1cc(SCc2sc(-c3ccc(C(F)(F)F)c(F)c3)nc2C)ccc1OCC(=O)O | inactive |  |
| Brc1ccc(Oc2c(Br)cc(Br)cc2Br)c(Br)c1 | inactive |  |
| C#C[C@]1(O)CC[C@H]2[C@@H]3CCC4=CC(=O)CC[C@]4(C)[C@H]3CC[C@@]21C | inactive |  |
| CCCCN(CCCCO)N=O | inactive |  |
| Nc1cccnc1 | inactive |  |
| C[N+](C)(C)Cc1ccccc1 | inactive |  |
| [F][Sn]([c]1ccccc1)([c]1ccccc1)[c]1ccccc1 |  | 4.04 nM (active) |
| C=CCc1ccccc1O | inactive |  |
| O=c1[nH]c2ccccc2n1C1CCN(CCCC(c2ccc(F)cc2)c2ccc(F)cc2)CC1 | inactive |  |
| ClCCCCl | inactive |  |
| CC(O)(CS(=O)(=O)c1ccc(F)cc1)C(=O)Nc1ccc(C#N)c(C(F)(F)F)c1 (stereo not given) | inactive |  |
| OC(c1ccc(Cl)cc1)(c1ccc(Cl)cc1)c1cccnc1 | inactive |  |
| CN(C)[C@@H]1C(=O)C(C(N)=O)=C(O)[C@@]2(O)C(=O)C3=C(O)c4c(O)ccc(Cl)c4[C@@](C)(O)[C@H]3C[C@@H]12 | inactive |  |
| CCCCCCCCCCCCOS(=O)(=O)O | inactive |  |
| CN(N=O)c1ccc([N+](=O)[O-])cc1 | inactive |  |
| NNCCO | inactive |  |
| CS(=O)(=O)c1ccc(C(=O)C2C(=O)CCCC2=O)c(Cl)c1COCC(F)(F)F | inactive |  |
| CCOC(=O)OC1=C(c2cc(C)ccc2C)C(=O)NC12CCC(OC)CC2 (stereo not given) | inactive |  |
| CCOc1cc(C=O)ccc1O | inactive |  |
| N#CS | inactive |  |
| Nc1ccc(-c2ccccc2)cc1 | inactive |  |
| CC1(C)COP(Oc2ccccc2)OC1 | inactive |  |
